From ChEMBL document CHEMBL2218924, “A broad activity screen in support of a chemogenomic map for kinase signalling research and drug discovery” (Biochem J, 2013)

Key:
[1] = target: Ephrin type-A receptor 4 (Homo sapiens) (UniProt P54764); details: at 1 µM
[2] = target: Ephrin type-A receptor 4 (Homo sapiens) (UniProt P54764); details: at 10 µM
[3] = target: Ephrin type-A receptor 5 (Homo sapiens) (UniProt P54756); details: at 1 µM
[4] = target: Ephrin type-A receptor 5 (Homo sapiens) (UniProt P54756); details: at 10 µM
[5] = target: Ephrin type-A receptor 7 (Homo sapiens) (UniProt Q15375); details: at 1 µM
[6] = target: Ephrin type-A receptor 7 (Homo sapiens) (UniProt Q15375); details: at 10 µM
[7] = target: T1, Ephrin type-A receptor 8 (Homo sapiens) (UniProt P29322); details: at 10 µM
T1 sequence (whole entry): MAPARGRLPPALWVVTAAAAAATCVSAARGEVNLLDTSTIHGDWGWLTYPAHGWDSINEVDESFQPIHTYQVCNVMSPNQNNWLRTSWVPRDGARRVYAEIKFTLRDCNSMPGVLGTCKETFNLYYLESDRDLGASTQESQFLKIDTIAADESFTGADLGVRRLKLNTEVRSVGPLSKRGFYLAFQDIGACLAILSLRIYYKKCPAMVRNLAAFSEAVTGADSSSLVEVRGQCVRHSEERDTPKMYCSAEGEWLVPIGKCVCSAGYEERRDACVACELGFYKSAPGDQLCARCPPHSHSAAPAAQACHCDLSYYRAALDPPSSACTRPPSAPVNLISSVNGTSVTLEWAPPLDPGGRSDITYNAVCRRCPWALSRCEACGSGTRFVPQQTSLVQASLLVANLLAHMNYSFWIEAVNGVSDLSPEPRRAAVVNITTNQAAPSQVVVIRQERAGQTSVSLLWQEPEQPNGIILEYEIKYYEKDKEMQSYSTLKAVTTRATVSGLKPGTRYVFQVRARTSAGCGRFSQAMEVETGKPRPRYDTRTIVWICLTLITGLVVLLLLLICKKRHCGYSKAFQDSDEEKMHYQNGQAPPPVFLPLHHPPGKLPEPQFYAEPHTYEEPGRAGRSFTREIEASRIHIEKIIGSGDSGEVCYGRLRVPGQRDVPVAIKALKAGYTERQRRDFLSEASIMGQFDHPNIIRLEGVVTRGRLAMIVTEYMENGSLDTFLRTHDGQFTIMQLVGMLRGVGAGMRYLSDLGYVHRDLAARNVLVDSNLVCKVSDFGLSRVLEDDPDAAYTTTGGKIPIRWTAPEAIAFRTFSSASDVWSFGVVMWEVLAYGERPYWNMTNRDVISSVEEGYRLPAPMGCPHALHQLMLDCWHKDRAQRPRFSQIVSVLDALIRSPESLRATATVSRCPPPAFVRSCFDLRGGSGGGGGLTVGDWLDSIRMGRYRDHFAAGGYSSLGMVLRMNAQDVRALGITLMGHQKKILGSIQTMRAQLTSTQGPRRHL

[8] = target: T2, Ephrin type-B receptor 1 (Homo sapiens) (UniProt P54762); details: at 1 µM
T2 sequence (whole entry): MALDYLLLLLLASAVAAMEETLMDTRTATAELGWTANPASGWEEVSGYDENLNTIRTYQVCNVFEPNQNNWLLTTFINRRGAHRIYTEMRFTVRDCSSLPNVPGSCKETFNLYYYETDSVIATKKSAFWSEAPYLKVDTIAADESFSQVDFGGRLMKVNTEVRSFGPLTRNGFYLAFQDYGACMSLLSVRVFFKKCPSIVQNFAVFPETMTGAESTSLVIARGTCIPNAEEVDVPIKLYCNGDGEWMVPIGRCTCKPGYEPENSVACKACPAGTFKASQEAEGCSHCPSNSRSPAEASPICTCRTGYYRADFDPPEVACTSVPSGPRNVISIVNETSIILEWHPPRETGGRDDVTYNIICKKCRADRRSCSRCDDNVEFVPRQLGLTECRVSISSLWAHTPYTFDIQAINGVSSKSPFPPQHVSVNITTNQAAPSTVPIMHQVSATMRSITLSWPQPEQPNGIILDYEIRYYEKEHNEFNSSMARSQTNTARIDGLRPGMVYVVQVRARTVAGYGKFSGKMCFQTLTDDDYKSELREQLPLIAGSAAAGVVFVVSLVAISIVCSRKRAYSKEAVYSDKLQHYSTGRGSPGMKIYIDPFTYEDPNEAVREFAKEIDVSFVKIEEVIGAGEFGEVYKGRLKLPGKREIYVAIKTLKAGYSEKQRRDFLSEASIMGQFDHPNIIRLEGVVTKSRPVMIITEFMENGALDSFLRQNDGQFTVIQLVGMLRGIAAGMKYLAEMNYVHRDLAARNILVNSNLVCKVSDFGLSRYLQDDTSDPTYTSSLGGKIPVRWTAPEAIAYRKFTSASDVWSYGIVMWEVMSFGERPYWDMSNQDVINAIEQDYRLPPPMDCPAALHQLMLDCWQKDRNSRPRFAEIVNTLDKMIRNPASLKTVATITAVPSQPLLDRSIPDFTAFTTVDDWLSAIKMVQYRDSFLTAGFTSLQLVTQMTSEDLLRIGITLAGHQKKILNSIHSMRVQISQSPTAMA

[9] = target: T2, Ephrin type-B receptor 1 (Homo sapiens); details: at 10 µM
[10] = target: T3, Ephrin type-B receptor 2 (Homo sapiens) (UniProt P29323); details: at 1 µM
T3 sequence (whole entry): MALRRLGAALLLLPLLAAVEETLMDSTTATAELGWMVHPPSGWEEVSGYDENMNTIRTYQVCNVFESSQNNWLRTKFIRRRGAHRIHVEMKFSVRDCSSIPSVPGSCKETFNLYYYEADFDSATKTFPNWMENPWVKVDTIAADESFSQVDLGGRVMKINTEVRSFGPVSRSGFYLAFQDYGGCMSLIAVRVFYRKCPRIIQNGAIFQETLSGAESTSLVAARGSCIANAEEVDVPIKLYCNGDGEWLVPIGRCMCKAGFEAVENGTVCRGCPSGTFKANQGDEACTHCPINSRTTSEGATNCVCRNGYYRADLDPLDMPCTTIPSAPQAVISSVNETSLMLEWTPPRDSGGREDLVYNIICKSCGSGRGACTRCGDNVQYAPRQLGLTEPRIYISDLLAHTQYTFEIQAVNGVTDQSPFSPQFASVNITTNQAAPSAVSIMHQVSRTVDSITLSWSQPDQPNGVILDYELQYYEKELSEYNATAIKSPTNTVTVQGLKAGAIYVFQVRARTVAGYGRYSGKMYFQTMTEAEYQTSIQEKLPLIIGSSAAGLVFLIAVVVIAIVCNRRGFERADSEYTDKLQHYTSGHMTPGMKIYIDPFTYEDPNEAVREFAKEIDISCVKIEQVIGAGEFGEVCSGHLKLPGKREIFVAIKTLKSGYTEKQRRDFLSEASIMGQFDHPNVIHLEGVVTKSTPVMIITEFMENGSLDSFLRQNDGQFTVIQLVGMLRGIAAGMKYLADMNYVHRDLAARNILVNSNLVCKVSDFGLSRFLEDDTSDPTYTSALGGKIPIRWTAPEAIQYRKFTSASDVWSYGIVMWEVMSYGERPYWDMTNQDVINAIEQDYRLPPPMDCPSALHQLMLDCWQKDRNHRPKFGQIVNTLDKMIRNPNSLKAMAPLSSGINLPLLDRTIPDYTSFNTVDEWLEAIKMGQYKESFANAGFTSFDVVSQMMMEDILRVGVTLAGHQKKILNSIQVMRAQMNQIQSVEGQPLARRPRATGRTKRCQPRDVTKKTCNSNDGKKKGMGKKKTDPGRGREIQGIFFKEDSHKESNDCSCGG

[11] = target: T3, Ephrin type-B receptor 2 (Homo sapiens); details: at 10 µM
[12] = target: T4, Ephrin type-B receptor 3 (Homo sapiens) (UniProt P54753); details: at 1 µM
T4 sequence (whole entry): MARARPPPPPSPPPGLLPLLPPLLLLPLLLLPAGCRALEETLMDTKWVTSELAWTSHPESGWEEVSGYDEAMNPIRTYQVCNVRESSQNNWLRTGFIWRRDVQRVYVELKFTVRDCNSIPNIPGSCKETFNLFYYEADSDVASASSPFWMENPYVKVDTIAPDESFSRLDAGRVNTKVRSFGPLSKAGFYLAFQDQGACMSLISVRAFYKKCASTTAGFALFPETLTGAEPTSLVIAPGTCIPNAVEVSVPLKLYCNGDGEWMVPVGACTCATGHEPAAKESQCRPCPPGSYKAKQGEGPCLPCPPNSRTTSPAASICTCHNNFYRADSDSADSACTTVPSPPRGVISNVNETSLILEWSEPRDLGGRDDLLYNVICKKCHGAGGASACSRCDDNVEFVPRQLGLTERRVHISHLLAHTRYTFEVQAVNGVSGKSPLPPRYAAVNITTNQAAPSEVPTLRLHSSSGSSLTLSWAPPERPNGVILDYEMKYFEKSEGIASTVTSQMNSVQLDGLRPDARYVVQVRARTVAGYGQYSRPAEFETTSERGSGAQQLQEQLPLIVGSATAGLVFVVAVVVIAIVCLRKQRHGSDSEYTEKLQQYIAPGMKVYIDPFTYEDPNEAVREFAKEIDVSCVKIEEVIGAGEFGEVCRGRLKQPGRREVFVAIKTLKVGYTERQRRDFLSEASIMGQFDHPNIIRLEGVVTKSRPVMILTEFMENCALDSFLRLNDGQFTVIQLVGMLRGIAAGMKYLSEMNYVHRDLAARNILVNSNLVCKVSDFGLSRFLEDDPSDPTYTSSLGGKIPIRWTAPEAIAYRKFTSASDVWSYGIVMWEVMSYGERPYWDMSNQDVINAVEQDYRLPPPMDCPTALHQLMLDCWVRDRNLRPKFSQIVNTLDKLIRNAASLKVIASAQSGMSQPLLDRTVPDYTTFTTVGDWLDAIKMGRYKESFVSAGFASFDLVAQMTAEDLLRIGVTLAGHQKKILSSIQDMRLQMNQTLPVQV

[13] = target: Focal adhesion kinase 1 (Homo sapiens) (UniProt Q05397); details: at 1 µM
[14] = target: T5, Ephrin type-A receptor 3 (Homo sapiens) (UniProt P29320); details: at 10 µM
T5 sequence (whole entry): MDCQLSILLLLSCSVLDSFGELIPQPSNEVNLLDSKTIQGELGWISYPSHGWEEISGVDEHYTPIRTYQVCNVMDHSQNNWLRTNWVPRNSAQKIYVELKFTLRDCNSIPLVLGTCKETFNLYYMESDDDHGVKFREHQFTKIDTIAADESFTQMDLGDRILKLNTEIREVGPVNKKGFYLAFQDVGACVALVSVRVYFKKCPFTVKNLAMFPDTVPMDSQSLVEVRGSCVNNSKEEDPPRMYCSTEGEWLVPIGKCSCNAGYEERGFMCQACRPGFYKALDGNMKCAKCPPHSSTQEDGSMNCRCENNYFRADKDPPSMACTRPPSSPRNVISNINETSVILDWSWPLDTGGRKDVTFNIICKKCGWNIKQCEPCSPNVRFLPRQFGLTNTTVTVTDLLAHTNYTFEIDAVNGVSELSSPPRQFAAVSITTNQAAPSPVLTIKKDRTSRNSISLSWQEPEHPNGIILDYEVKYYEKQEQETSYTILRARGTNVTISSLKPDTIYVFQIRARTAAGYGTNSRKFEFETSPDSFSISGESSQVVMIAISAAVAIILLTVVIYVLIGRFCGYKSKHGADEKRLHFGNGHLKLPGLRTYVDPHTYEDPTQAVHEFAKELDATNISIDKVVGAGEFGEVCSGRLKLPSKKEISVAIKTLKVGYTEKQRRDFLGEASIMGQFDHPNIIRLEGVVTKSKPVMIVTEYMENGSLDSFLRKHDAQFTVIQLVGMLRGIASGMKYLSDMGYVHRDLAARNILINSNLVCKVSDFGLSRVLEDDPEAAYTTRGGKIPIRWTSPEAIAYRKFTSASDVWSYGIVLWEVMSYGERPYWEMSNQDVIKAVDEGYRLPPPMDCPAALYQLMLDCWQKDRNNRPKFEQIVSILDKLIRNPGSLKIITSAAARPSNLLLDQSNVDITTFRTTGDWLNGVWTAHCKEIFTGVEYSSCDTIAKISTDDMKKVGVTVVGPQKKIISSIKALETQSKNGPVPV

[15] = target: T1, Ephrin type-A receptor 8 (Homo sapiens); details: at 1 µM
[16] = target: T6, Ephrin type-B receptor 4 (Homo sapiens) (UniProt P54760); details: at 10 µM
T6 sequence (whole entry): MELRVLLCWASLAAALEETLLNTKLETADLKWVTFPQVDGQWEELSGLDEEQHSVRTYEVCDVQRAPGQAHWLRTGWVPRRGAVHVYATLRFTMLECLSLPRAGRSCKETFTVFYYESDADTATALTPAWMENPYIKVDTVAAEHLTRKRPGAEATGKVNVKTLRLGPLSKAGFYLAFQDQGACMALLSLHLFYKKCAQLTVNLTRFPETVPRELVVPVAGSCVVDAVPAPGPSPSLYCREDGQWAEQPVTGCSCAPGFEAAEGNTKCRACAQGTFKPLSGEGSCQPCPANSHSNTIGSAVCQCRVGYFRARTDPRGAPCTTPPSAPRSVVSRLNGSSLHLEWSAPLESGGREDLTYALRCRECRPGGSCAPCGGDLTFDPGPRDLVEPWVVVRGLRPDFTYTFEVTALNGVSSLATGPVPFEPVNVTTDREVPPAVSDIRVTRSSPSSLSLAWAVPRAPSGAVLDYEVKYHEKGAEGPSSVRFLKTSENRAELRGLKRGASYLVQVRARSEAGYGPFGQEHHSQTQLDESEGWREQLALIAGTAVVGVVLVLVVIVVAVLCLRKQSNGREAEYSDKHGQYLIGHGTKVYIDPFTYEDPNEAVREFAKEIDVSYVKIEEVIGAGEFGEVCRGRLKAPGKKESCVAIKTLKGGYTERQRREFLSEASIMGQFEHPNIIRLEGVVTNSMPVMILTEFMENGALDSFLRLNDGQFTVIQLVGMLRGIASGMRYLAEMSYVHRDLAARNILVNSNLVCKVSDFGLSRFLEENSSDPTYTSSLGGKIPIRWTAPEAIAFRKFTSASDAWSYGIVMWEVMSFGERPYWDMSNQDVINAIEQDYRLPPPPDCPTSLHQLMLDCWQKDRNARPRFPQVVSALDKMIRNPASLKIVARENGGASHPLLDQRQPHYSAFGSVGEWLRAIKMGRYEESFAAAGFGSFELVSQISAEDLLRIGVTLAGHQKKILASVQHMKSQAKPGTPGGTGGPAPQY

Chain of Ephrin type-A receptor 4 (Homo sapiens) (P54764 whole entry): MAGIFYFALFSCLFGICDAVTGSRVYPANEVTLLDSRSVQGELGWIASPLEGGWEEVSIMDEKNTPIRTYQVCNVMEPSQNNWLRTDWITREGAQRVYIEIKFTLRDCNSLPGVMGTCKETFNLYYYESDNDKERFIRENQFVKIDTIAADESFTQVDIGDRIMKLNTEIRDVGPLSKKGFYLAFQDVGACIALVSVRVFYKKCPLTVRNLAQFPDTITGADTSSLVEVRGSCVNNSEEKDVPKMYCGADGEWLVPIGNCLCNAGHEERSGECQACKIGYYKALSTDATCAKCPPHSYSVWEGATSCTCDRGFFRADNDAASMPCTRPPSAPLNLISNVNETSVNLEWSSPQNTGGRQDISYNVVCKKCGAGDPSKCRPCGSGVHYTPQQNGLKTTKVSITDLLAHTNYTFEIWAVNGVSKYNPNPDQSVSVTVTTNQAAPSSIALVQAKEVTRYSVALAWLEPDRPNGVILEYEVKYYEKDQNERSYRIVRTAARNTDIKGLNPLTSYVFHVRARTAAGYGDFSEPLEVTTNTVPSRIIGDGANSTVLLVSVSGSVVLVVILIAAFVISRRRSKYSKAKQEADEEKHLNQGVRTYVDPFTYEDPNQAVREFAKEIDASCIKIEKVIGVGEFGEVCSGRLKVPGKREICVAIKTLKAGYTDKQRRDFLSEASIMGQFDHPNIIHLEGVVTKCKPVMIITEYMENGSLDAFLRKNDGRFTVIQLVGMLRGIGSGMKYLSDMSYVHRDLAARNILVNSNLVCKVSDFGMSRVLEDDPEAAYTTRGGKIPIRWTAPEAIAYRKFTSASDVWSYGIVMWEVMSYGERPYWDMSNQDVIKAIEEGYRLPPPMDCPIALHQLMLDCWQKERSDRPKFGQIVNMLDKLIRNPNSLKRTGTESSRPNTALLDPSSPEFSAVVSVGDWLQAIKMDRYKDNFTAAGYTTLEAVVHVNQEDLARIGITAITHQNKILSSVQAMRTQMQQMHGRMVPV
Chain of Ephrin type-A receptor 7 (Homo sapiens) (Q15375 28-998 limits assumed): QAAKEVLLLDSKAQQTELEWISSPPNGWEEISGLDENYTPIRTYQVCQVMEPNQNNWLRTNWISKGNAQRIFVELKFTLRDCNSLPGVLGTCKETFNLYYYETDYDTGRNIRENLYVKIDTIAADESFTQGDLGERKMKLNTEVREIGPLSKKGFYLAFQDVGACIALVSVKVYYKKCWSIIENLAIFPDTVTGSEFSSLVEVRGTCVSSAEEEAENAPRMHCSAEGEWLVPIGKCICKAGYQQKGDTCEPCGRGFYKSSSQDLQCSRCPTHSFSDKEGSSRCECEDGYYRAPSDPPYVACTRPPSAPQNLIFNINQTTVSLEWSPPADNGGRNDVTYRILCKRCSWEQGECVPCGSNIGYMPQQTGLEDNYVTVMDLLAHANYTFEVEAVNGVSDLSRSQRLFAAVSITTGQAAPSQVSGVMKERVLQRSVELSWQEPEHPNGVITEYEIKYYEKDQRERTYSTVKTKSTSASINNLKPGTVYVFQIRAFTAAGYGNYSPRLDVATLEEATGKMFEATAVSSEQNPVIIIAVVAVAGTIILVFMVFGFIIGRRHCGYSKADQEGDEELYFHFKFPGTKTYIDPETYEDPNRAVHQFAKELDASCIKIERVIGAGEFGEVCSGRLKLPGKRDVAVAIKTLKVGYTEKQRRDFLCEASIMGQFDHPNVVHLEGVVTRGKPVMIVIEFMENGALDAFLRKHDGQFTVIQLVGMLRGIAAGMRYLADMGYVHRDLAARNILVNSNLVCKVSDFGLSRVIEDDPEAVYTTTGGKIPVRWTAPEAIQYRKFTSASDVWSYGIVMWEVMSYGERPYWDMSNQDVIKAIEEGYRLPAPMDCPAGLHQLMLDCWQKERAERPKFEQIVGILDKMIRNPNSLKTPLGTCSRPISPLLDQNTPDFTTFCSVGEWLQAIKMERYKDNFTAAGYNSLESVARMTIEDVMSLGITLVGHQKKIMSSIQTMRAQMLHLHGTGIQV
Chain of Focal adhesion kinase 1 (Homo sapiens) (Q05397 2-1052 limits assumed): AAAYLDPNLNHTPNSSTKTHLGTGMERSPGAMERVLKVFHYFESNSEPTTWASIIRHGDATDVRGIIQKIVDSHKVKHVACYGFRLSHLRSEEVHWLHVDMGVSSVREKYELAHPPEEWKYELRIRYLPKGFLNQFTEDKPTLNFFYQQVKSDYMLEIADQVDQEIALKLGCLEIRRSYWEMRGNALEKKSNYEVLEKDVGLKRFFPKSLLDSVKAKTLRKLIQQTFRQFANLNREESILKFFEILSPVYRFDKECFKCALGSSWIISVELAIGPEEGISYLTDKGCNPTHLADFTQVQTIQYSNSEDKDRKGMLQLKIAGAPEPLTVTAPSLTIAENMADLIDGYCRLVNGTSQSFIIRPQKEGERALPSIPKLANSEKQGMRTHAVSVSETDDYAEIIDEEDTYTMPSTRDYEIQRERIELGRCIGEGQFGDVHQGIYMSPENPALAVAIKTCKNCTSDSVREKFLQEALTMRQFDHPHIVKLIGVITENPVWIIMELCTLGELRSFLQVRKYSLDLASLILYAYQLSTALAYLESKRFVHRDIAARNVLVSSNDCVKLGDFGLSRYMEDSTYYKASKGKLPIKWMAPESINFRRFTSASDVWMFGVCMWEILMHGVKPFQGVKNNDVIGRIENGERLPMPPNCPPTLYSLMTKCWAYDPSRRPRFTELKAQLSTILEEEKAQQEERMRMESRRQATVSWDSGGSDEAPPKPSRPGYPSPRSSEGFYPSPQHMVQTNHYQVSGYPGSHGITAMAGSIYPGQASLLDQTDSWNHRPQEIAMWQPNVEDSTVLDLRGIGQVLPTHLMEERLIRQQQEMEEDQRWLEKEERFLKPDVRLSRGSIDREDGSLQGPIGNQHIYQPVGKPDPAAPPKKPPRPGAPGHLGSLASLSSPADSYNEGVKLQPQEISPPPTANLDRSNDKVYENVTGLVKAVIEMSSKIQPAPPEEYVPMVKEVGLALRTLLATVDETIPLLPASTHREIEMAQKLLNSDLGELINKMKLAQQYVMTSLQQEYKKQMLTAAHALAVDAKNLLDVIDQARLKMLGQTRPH
Chain of Ephrin type-A receptor 5 (Homo sapiens) (P54756 whole entry): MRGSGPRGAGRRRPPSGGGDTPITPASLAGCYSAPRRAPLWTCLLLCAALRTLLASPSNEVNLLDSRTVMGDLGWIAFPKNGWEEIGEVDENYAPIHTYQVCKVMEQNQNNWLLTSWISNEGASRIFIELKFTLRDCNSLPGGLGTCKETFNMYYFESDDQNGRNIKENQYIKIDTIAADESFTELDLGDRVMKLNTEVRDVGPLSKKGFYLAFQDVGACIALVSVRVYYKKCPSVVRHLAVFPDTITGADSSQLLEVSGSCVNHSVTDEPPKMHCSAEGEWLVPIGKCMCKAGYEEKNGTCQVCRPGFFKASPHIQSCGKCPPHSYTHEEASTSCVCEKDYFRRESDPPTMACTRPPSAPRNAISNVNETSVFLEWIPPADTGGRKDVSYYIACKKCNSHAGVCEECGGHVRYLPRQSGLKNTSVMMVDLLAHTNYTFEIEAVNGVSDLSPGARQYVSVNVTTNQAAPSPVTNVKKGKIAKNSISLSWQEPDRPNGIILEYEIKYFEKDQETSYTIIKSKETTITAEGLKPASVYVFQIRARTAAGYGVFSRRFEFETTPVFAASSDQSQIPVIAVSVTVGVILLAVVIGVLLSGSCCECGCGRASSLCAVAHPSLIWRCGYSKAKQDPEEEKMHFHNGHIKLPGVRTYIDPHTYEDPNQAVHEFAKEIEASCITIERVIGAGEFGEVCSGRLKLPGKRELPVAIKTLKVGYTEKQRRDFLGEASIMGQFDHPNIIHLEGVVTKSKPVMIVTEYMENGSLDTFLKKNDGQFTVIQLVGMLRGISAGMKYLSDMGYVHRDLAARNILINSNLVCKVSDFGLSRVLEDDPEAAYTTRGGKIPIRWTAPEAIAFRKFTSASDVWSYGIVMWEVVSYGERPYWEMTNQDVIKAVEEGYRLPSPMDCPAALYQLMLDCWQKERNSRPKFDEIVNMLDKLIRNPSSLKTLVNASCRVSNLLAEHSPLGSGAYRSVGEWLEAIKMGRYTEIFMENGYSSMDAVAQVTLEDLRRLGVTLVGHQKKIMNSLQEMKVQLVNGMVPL

Compound | residual activity [1] [%] | residual activity [2] [%] | residual activity [3] [%] | residual activity [4] [%] | residual activity [5] [%] | residual activity [6] [%] | residual activity [7] [%] | residual activity [8] [%] | residual activity [9] [%] | residual activity [10] [%] | residual activity [11] [%] | residual activity [12] | residual activity [13] [%] | residual activity [14] [%] | residual activity [15] [%] | residual activity [16] [%]
Nc1nc(Nc2ccc(S(N)(=O)=O)cc2)nn1C(=O)c1c(F)cccc1F | 108 | 95 | 103 | 73 | 52 | 8 | 55 | 78 | 14 | 103 | 68 | 115% (inactive) | 102 | – | – | –
O=C(Nc1nc2ccccc2n1CCN1CCOCC1)c1cccc([N+](=O)[O-])c1 | – | – | – | – | – | – | 103 | 100 | 103 | 113 | 110 | 110% (inactive) | 131 | 81 | 108 | 109
